“And” between values parts separate entries of the source, which are not always exact repeats. Identical values can stand only once. The whole screen tested about 5,500 compounds, of which about 2,000 (36%) were called active. About 18% were inconclusive and are not listed. No stated cut-off is given here; in the data, active means normalized growth mostly below about 0.91 (no sharp cut-off); inconclusive means no clear call, values can overlap the other calls; inactive means mostly above about 0.92. The list shows a part of the results.
Assay: chemical genetic growth profiling, strain panel (AID 1159580);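 further: tested at 20 µM; growth read once vehicle control cultures reached saturation at 30 °C; 1 = growth at the plate median or of vehicle wells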
Conditions: S. cerevisiae deletion strains, growth OD

Measured: normalized growth

NCCCN
inactive: locus YAL021C, strain ccr4, stronger effect = lower value 1.02 | locus YAL026C, strain drs2, stronger effect = lower value 0.984 | locus YAL030W, strain snc1, stronger effect = lower value 0.989 | locus YBL061C, strain skt5, stronger effect = lower value 0.989 | locus YBR009C, strain hhf1, stronger effect = lower value 0.988 | locus YBR021W, strain FUR4, stronger effect = lower value 0.996 | locus YBR023C, strain chs3, stronger effect = lower value 0.982 | locus YBR171W, strain sec66, stronger effect = lower value 0.957 | locus YBR229C, strain ROT2, stronger effect = lower value 0.99 | locus YBR231C, strain swc5, stronger effect = lower value 0.984 | locus YBR279W, strain paf1, stronger effect = lower value 1 | locus YCL011C, strain gbp2, stronger effect = lower value 0.973 | locus YCL016C, strain dcc1, stronger effect = lower value 1 | locus YCL029C, strain bik1, stronger effect = lower value 0.984 | locus YCL061C, strain MRC1, stronger effect = lower value 1.01 | locus YCL069W, strain vba3, stronger effect = lower value 0.973 | locus YCR088W, strain abp1, stronger effect = lower value 0.982 | locus YDL005C, strain med2, stronger effect = lower value 0.977 | locus YDL035C, strain GPR1, stronger effect = lower value 1.03 | locus YDL040C, strain nat1, stronger effect = lower value 0.986 | locus YDL074C, strain BRE1, stronger effect = lower value 1.01 | locus YDL101C, strain DUN1, stronger effect = lower value 0.994 | locus YDL185W, strain tfp1, stronger effect = lower value 0.983 | locus YDL192W, strain arf1, stronger effect = lower value 0.998 | locus YDR001C, strain nth1, stronger effect = lower value 0.99 | locus YDR069C, strain doa4, stronger effect = lower value 0.987 | locus YDR101C, strain arx1, stronger effect = lower value 0.976 | locus YDR137W, strain rgp1, stronger effect = lower value 1.02 | locus YDR159W, strain sac3, stronger effect = lower value 0.961 | locus YDR162C, strain NBP2, stronger effect = lower value 1.01 | locus YDR195W, strain ref2 0.981 | locus YDR297W, strain sur2, stronger effect = lower value 0.996 | locus YDR318W, strain mcm21, stronger effect = lower value 1.01 | locus YDR334W, strain swr1, stronger effect = lower value 0.962 | locus YDR335W, strain msn5, stronger effect = lower value 0.987 | locus YDR388W, stronger effect = lower value 0.993 | locus YDR392W, strain spt3, stronger effect = lower value 0.964 | locus YDR502C, strain sam2, stronger effect = lower value 0.997 | locus YEL003W, strain gim4, stronger effect = lower value 0.976 | locus YEL037C, strain rad23, stronger effect = lower value 0.98 | locus YEL061C, strain CIN8 (second series), stronger effect = lower value 0.965 | locus YEL061C, strain CIN8, stronger effect = lower value 0.997 | locus YER015W, strain faa2, stronger effect = lower value 0.992 | locus YER016W, strain bim1, stronger effect = lower value 0.989 | locus YER110C, stronger effect = lower value 0.979 | locus YER111C, strain swi4, stronger effect = lower value 0.964 | locus YER155C, strain BEM2 (second series), stronger effect = lower value 0.966 | locus YER155C, strain BEM2, stronger effect = lower value 0.982 | locus YER167W, strain BCK2, stronger effect = lower value 0.989 | locus YFR010W, strain ubp6, stronger effect = lower value 0.958 | locus YGL078C, strain dbp3, stronger effect = lower value 0.999 | locus YGL086W, strain mad1, stronger effect = lower value 0.983 | locus YGL167C, strain pmr1, stronger effect = lower value 0.983 | locus YGL173C, strain kem1, stronger effect = lower value 0.972 | locus YGL227W, strain vid30, stronger effect = lower value 0.986 | locus YGL240W, strain doc1, stronger effect = lower value 0.979 | locus YGL248W, strain PDE1, stronger effect = lower value 1.01 | locus YGL253W, strain hxk2, stronger effect = lower value 0.968 | locus YGR078C, strain PAC10, stronger effect = lower value 1 | locus YGR135W, strain pre9, stronger effect = lower value 1.01 | locus YGR252W, strain gcn5, stronger effect = lower value 1.08 | locus YHR013C, strain ard1, stronger effect = lower value 0.972 | locus YHR027C, strain rpn1, stronger effect = lower value 1.01 | locus YHR030C, strain SLT2, stronger effect = lower value 0.997 and 0.973 | locus YHR079C, strain IRE1 (second series), stronger effect = lower value 0.994 | locus YHR079C, strain IRE1, stronger effect = lower value 0.976 | locus YHR094C, strain hxt1, stronger effect = lower value 0.979 | locus YHR129C, strain ARP1, stronger effect = lower value 1 | locus YHR142W, strain chs7, stronger effect = lower value 0.976 | locus YHR200W, strain rpn10, stronger effect = lower value 0.993 | locus YIL066C, strain RNR3, stronger effect = lower value 0.995 | locus YIL073C, strain SPO22, stronger effect = lower value 1.06 | locus YIL125W, strain kgd1, stronger effect = lower value 0.991 | locus YIR030C, strain dcg1, stronger effect = lower value 0.992 | locus YJL092W, strain hpr5, stronger effect = lower value 0.969 | locus YJL095W, strain BCK1 (second series), stronger effect = lower value 0.984 | locus YJL095W, strain BCK1, stronger effect = lower value 1.05 and 1.04 | locus YJL115W, strain asf1, stronger effect = lower value 0.956 | locus YJL129C, strain trk1, stronger effect = lower value 0.995 | locus YJL134W, strain LCB3, stronger effect = lower value 1 | locus YJL154C, strain vps35, stronger effect = lower value 0.981 | locus YJL164C, strain tpk1, stronger effect = lower value 1.01 | locus YJL166W, strain qcr8, stronger effect = lower value 0.989 | locus YJL168C, strain set2, stronger effect = lower value 0.983 | locus YJL187C, strain SWE1 (second series), stronger effect = lower value 1.01 | locus YJL187C, strain SWE1, stronger effect = lower value 1 | locus YJR043C, strain POL32, stronger effect = lower value 1.03

Reference: PubChem BioAssay AID1159580 (chemical genetic matrix, 2015)
